Compound activity: PubChem, Columbia University Molecular Screening Center
VCAM1 TNFa inh – reduces TNF alpha induced VCAM1 expression in HUVEC; inhibition, % at 2 µM; AID 802; 0.48% of 95,000 active; HUVEC TNFa-induced VCAM-1 immunofluorescence, high-content imaging;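 active means inhibition above the batch mean plus 3 SD, with images confirmed as a hit by eye, cut at about 37% in these data; inconclusive means inhibition above that limit but hit not confirmed in images; inactive means inhibition not above that limit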;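 further: 0% = TNF-stimulated DMSO wells and 100% = unstimulated control wells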
TNFa cytotox – toxic to HUVEC cells under TNF alpha stimulation. HUVEC TNFalpha-stimulated, Hoechst cell count, imaging. cell count reduction, % at 2 µM. 0.17% of 93,000 active;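 active means cell count reduction exceeding the screen mean by over 5 SD, scaled to untreated wells per plate, cut at about 78% in these data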;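 further: cells counted after 24 h of TNF alpha exposure following the 1 h pretreatment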
F-actin modifier – cytoskeleton assembly modification; HUVEC TNFa F-actin phalloidin imaging, high content; inhibition, % at 2 µM; 0.18% of 91,000 active;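 active means inhibition above the batch mean plus 3 SD and confirmed as a hit by visual image inspection, cut at about 30% in these data, passing the limit was not always enough; inconclusive means above the inhibition threshold but rejected on visual inspection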
E-sel TNF inh – blocks E-selectin expression induced by TNF alpha; HUVEC TNFa-induced E-selectin immunofluorescence, high content; inhibition, % at 2 µM; 0.71% of 120,000 active;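 active means inhibition above the batch mean plus 3 SD, and confirmed as a hit on visual image review, cut at about 43% in these data; inconclusive means passes the inhibition cutoff but fails visual image review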;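 further: 0% = TNF-stimulated DMSO wells and 100% = unstimulated control wells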
Starred values were filed as active, the others as inactive; ? = inconclusive; . = not tested or not shown. Hits are enriched below; roughly 1.1% of the tested compounds scored in any of these assays.

SMILES | VCAM1 TNFa inh | TNFa cytotox | F-actin modifier | E-sel TNF inh
COc1ccc(CN2C(=O)[C@@H]3C(c4ccc(F)cc4)=NO[C@@H]3C2=O)cc1 | 91.8* | . | 36.5 | -6.2
OCCSc1nnc(Nc2ccccc2)s1 | 28.8 | 78.3* | -34.7 | .
N#CCc1nc2c3c4c(sc3ncn2n1)CCCC4 | 60.4* | 27.2 | -25.9 | -0.4
CC(=O)Nc1ccc(/C=N/N2C(=O)NC(C)(c3ccc(OC(F)F)cc3)C2=O)cc1 (stereo unspecified) | . | . | . | -20.9
CCOC(=O)c1c(C)[nH]c(C(=O)N/N=C\c2ccccc2Cl)c1C | . | . | . | 20.8
O=C(O)CSC1c2ccccc2C(=O)N1Cc1ccccc1 (stereo unspecified) | -3.8 | -13.3 | 28.8 | 68.7*
Cn1c(=N)n(CC(O)c2cccc3ccccc23)c2ccccc21 (stereo unspecified) | 43.0 | 83.0* | -14.3 | .
O=C(COc1ccc(Br)cc1)NCc1ccccn1 | 2.8 | -15.8 | . | 8.3
Cc1cc(NC(=O)CSCc2nc(-c3cccc(F)c3)oc2C)no1 | -9.0 | -0.4 | -5.8 | .
Cc1cc(C)n(-c2nc3ccccc3nc2N2CCN(C(=O)c3ccc(Cl)cc3)CC2)n1 | 92.4* | . | 17.7 | -15.8
CCOC(=O)C1C(=O)CC(C)(O)C(C(=O)OCC)C1c1ccc(OC)cc1 (stereo unspecified) | 18.5 | 28.4 | -26.5 | .
CC(=O)c1c(C(C)=O)c(C)n(NC(=O)c2cccnc2)c1C | 12.0 | -26.8 | -3.4 | .
CCOc1ccc(N2CC(C(=O)NCCCN3CCOCC3)CC2=O)cc1 (stereo unspecified) | 14.0 | 5.3 | -6.3 | 50.2*
Cc1cc(=O)n2nc(-c3ccccc3)sc2c1C#N | . | . | . | 95.2*
O=C(NCCN1CCOCC1)c1ccc(-c2ccccc2)cc1 | 2.5 | -22.4 | 3.8 | -27.3
CCOC(=O)c1sc2nc(COC(=O)c3c(F)cccc3F)[nH]c(=O)c2c1C | . | . | . | 13.4
CNC(=O)N(C1=NCC(C)(C)S1)c1ccc(F)c(Cl)c1 | 12.6 | -4.6 | -11.8 | .
Cc1nc([N+](=O)[O-])c(C(=O)O)n1C | . | . | . | -50.9
Cn1c(NC(=O)/C=C\c2ccccc2)cc(=O)n(C)c1=O | . | . | . | -20.4
COCCNC(=O)c1c[nH]c2cc(OC)c(OC)cc2c1=O | -0.6 | -22.5 | 21.7 | 3.1
CCC(C)N1CCNCC1 (stereo unspecified) | . | . | . | -7.5
Clc1ccc(/C=C/c2ncc3ccccn23)cc1 | . | . | . | -1.2
O=C(NC1CC1)c1ccc(S(=O)(=O)NCC2CCCCC2)cc1 | 50.7* | 52.6 | 54.9* | -4.8
COc1c(Cl)cc(Cl)cc1C(=O)Nc1ccc(NC(C)=O)cc1 | . | . | . | 63.7*
COc1ccc(NC(=O)N(CCCN2CCOCC2)Cc2cccnc2)c(OC)c1 | 13.5 | -0.8 | -7.3 | 60.9*
SMILES | VCAM1 TNFa inh | TNFa cytotox | F-actin modifier | E-sel TNF inh
Oc1ccc(/C=C/c2ccc3ccccc3n2)cc1 | . | . | . | -11.2
Nn1c(SCC(=O)Nc2ccc3c(c2)OCCO3)nnc1C(F)(F)F | 0.8 | -9.4 | 33.6* | .
Nc1ccccc1NC(=O)c1ccccc1N | 80.6* | 92.6* | -3.0 | .
O=C(CCc1nnc(-c2ccsc2)o1)N1CCc2c(Cl)cccc2C1 | . | . | . | -1.4
O=C(C1CCC1)N1CCc2cc(S(=O)(=O)Nc3ccc4c(c3)OCCO4)ccc21 | 83.0* | 62.7 | -33.9 | 0.6
O=S(=O)(/C(=C/c1ccc(C(F)(F)F)cc1)c1nc2ccccc2[nH]1)c1ccccc1 | . | . | . | 98.9*
Cc1ccc(OCc2ccoc2C(=O)O)cc1C | 96.6* | -7.0 | -7.4 | -22.8
COCC(C)n1c(C)cc(C(=O)CN2C(=O)NC(Cc3c[nH]c4ccccc34)C2=O)c1C (stereo unspecified) | 0.6 | -24.7 | . | 18.7
COc1cc2[nH]cc(C(=O)NCCc3ccccc3)c(=O)c2cc1OC | 91.8* | -3.4 | -4.9 | 18.2
CCCc1cc(=O)[nH]c(SCC(=O)Nc2nonc2N)n1 | 86.1* | -34.3 | 22.8 | -11.0
C=CCn1c(SCC(=O)NCc2ccccc2)nnc1-c1ccccc1O | -4.8 | 0.8 | 21.9 | 40.4*
Brc1ccc(C2=CC(c3cccs3)n3ncnc3N2)cc1 (stereo unspecified) | 3.7 | 14.9 | -1.0 | 99.9*
Cc1cccc2cc(C#N)c(SCC(=O)N3CC(=O)Nc4ccccc43)nc12 | 94.3* | 60.3 | -19.3 | 33.3
CCCNC(=O)Cn1cnc2sc(C(=O)N3CCN(c4ccc(F)cc4)CC3)c(C)c2c1=O | 5.5 | -7.0 | -4.8 | .
Cc1ccc(NC(=O)CNc2ccc(N3CCOCC3)cc2)cc1S(=O)(=O)N(C)C | . | . | . | -1.2
O=C(COc1ccc2ccccc2c1Br)NC(=S)Nc1cccc(CO)c1 | . | . | . | 2.8
Cc1nc(CCN2C(=O)c3ccccc3C2=O)cs1 | -9.2 | -10.5 | -2.8 | 1.9
COc1cc(C(=O)Nc2ccc3c(c2)C(=O)c2ccccc2C3=O)cc(OC)c1OC | . | . | . | 63.6*
O=C1CCCC2=C1C(c1ccsc1)CC(=O)N2c1ccccc1 (stereo unspecified) | 11.5 | 0.0 | 7.5 | 35.5
CCn1c(SCC(=O)Nc2ccc3c(c2)oc2ccccc23)nnc1-c1ccc(N)cc1 | -1.9 | -46.8 | . | 3.3
COC(=O)N1[C@H](C)C=C[C@]1(Cc1ccccc1)C(=O)O | . | . | . | 96.2*
N#Cc1cccc(-n2c(-c3ccccc3)nnc2-c2ccccc2)c1C#N | -1.3 | -10.1 | -2.9 | 100.0*
CCCCc1c(O)nc(SCC(=O)Nc2ccc3c(c2)CCC3)[nH]c1=O | . | . | . | 59.6*
COc1ccc(-n2c(=S)[nH]c3cc(C(=O)NCc4ccco4)ccc3c2=O)cc1OC | 2.9 | 3.0 | 35.6 | 66.8*
Cc1oc2cc3c(C(=O)N4CCN(c5ccccc5)CC4)c(C)oc3cc2c1C(=O)N1CCN(c2ccccc2)CC1 | 14.7 | -33.9 | 23.4 | 0.9
SMILES | VCAM1 TNFa inh | TNFa cytotox | F-actin modifier | E-sel TNF inh
CCOC(=O)C1=C(C)NC(=O)/C1=C\N(C)C | . | . | . | 27.8
Fc1ccc(C2=CC(c3ccco3)n3ncnc3N2)cc1 (stereo unspecified) | . | . | . | 4.3
O=C(c1ccccc1C(=O)N1CCN(c2ccccc2F)CC1)N1CCN(c2ccccc2F)CC1 | . | . | . | -8.6
CCn1c2ccccc2c2cc(NC(=O)c3cc(OC)c(OC)c(OC)c3)ccc21 | 95.3* | 71.1 | -3.5 | 37.9
CCOc1ccc(OCCSc2nc(-c3ccccc3)cc(=O)[nH]2)cc1 | . | . | . | -3.0
CN1C(=O)CSC1=NC12CC3CC(CC(C3)C1)C2 | 26.5 | -11.8 | 11.8 | -13.9
Cn1c(=O)c2c(nc(SCC(=O)NC34CC5CC(CC(C5)C3)C4)n2C)n(C)c1=O | 1.0 | 14.3 | -15.8 | 68.3*
CCC(C)(C)n1nnnc1C(c1ccc(OC)c(OC)c1)N1CCN(c2ccccc2)CC1 (stereo unspecified) | 1.5 | -6.0 | -1.4 | 83.3*
COc1ccccc1NC(=S)N1CCC(NC(=O)c2ccco2)CC1 | . | . | . | -47.9
O=C(CN1CCN(CC(=O)Nc2ccc(OCc3ccccc3)cc2)CC1)Nc1ccc(F)cc1 | -1.7 | 3.1 | 40.9 | 63.8*
COC(=O)c1cc2ccsc2n1Cc1nc(-c2cccc(Cl)c2)oc1C | -3.3 | -16.7 | 3.7 | 82.1*
Cc1cc(C)nc(NCCC(=O)O)n1 | . | . | . | 29.6
CCOC(=O)C1=C(CC)OC(N)=C(C#N)C1c1ccc(OC)c(C)c1OC (stereo unspecified) | . | . | . | 37.4
COc1ccc(-c2ccc(C(=S)N3CCN(C(C)=O)CC3)o2)cc1 | -10.1 | 9.8 | -5.1 | 64.3*
